Measured values taken from PubChem BioAssay (NCI).
Compounds without any hit were thinned out: in the full panel of roughly 83,000, 20% have a hit.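 A percent growth of 40 corresponds to 60% growth inhibition; 0 means no net growth; -100 means all cells died. Active threshold: below 10.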 Calls of active or inactive are those of the source.

Tests used:
Assay in all cases: NCI-60 one-dose screen, 48 h (100 = growth as untreated, 0 = no growth, -100 = all killed)
HT29 colon = details: 10 µM unless noted
SNB-75 CNS = details: 10 µM unless noted
SNB-19 CNS = details: 10 µM unless noted
U251 CNS = details: 10 µM unless noted
PC-3 prostate = details: 10 µM unless noted
SK-MEL-5 melanoma = details: 10 µM unless noted
UACC-62 melanoma = details: 10 µM unless noted
LOX IMVI melanoma = details: 10 µM unless noted
SK-MEL-28 melanoma = details: 10 µM
SK-MEL-2 melanoma = details: 10 µM unless noted
EKVX NSCLC = details: 10 µM unless noted
SN12C renal = details: 10 µM unless noted
UO-31 renal = details: 10 µM unless noted
TK-10 renal = details: 10 µM unless noted
ACHN renal = details: 10 µM unless noted
CAKI-1 renal = details: 10 µM unless noted
A498 renal = details: 10 µM unless noted
CCRF-CEM leukemia = details: 10 µM unless noted
MOLT-4 leukemia = details: 10 µM unless noted
SR leukemia = details: 10 µM unless noted

Measured: growth

O=c1oc2ccc(F)cc2c(=O)n1-c1ccc(I)cc1F
active: SNB-75 CNS -15.3% | U251 CNS 0.481% | PC-3 prostate -2.68% | SK-MEL-5 melanoma -84.1% | UACC-62 melanoma -16.4% | SK-MEL-2 melanoma -19.7% | EKVX NSCLC 9.58% | SN12C renal -3.72% | UO-31 renal 2.62% | TK-10 renal 0.748% | ACHN renal 1.58% | CAKI-1 renal -19.2% | A498 renal -61.4% | MOLT-4 leukemia -0.279%
inactive: HT29 colon 46.2% | SNB-19 CNS 15.6% | LOX IMVI melanoma 10.7% | SK-MEL-28 melanoma 12.3% | CCRF-CEM leukemia 12%

O=C(c1ccccc1)N(C(=S)NCCc1ccc(Cl)cc1)c1ccc(Cl)cc1
active: LOX IMVI melanoma -16.6% | MOLT-4 leukemia -10.7%
inactive: HT29 colon 37.6% | SNB-75 CNS 74.8% | SNB-19 CNS 59.3% | U251 CNS 47.8% | PC-3 prostate 66.2% | SK-MEL-5 melanoma 67.2% | UACC-62 melanoma 76.8% | SK-MEL-28 melanoma 42.8% | SK-MEL-2 melanoma 40.7% | EKVX NSCLC 83.5% | SN12C renal 66.1% | UO-31 renal 59.1% | TK-10 renal 44.3% | ACHN renal 64.5% | CAKI-1 renal 42.1% | A498 renal 91.4% | CCRF-CEM leukemia 80.7%

O=c1oc2ccc(I)cc2c(=O)n1-c1ccc(Cl)cc1F
active: SNB-75 CNS -12.3% | U251 CNS 0.686% | PC-3 prostate -0.803% | SK-MEL-5 melanoma -87.2% | UACC-62 melanoma -15.8% | SK-MEL-2 melanoma -28.6% | EKVX NSCLC 9.47% | SN12C renal 2.21% | UO-31 renal 2.47% | ACHN renal 3.57% | CAKI-1 renal -16.9% | A498 renal -68.3% | CCRF-CEM leukemia 7.77% | MOLT-4 leukemia -11.1%
inactive: HT29 colon 63.6% | SNB-19 CNS 20.8% | LOX IMVI melanoma 13% | SK-MEL-28 melanoma 10.9% | TK-10 renal 10.5%

O=C(c1ccccc1)N(CCc1ccc(Cl)cc1)C(=S)N(C(=O)c1ccccc1)c1ccccc1
inactive: HT29 colon 104% | SNB-75 CNS 104% | SNB-19 CNS 109% | U251 CNS 97% | PC-3 prostate 85.7% | SK-MEL-5 melanoma 95.9% | UACC-62 melanoma 94.5% | LOX IMVI melanoma 81.5% | SK-MEL-28 melanoma 119% | SK-MEL-2 melanoma 117% | EKVX NSCLC 102% | SN12C renal 100% | UO-31 renal 81.7% | TK-10 renal 97.4% | ACHN renal 110% | CAKI-1 renal 96.9% | A498 renal 92.3% | MOLT-4 leukemia 28.7%
active: CCRF-CEM leukemia 8.54%

COc1cc(C=C2C(=O)N(C)C(=O)N(C)C2=O)cc(CN2CCCCC2)c1O
inactive: HT29 colon 103% | SNB-75 CNS 89.8% | SNB-19 CNS 92.6% | U251 CNS 99.6% | PC-3 prostate 105% | SK-MEL-5 melanoma 100% | UACC-62 melanoma 96.8% | LOX IMVI melanoma 98.7% | SK-MEL-28 melanoma 102% | SK-MEL-2 melanoma 102% | EKVX NSCLC 104% | SN12C renal 94% | UO-31 renal 75.4% | TK-10 renal 103% | ACHN renal 95.9% | CAKI-1 renal 92.4% | A498 renal 98.7% | CCRF-CEM leukemia 109% | MOLT-4 leukemia 98.2% | SR leukemia 94.4%

O=c1oc2ccc(Cl)cc2c(=O)n1-c1ccc(F)cc1F
active: SNB-75 CNS -12% | U251 CNS 7.08% | PC-3 prostate 2.49% | SK-MEL-5 melanoma -66.9% | UACC-62 melanoma 3.47% | SK-MEL-2 melanoma -26.4% | SN12C renal 4.19% | UO-31 renal -1.33% | ACHN renal 4.18% | CAKI-1 renal -14% | A498 renal -35.4% | MOLT-4 leukemia 9.73%
inactive: HT29 colon 86.6% | SNB-19 CNS 13.6% | LOX IMVI melanoma 17.8% | SK-MEL-28 melanoma 21.8% | EKVX NSCLC 36.2% | TK-10 renal 21% | CCRF-CEM leukemia 13.7%

O=c1oc2ccc(Cl)cc2c(=O)n1-c1ccc(Cl)cc1F
inactive: SNB-19 CNS 18.4%
active: HT29 colon 7.06% | SNB-75 CNS -25.3% | U251 CNS -4.3% | PC-3 prostate 2.03% | SK-MEL-5 melanoma -87% | UACC-62 melanoma -10.7% | LOX IMVI melanoma 3.62% | SK-MEL-28 melanoma 0.566% | SK-MEL-2 melanoma -31% | EKVX NSCLC 9.78% | SN12C renal 2.13% | UO-31 renal 6.59% | TK-10 renal 6.66% | ACHN renal 4.37% | CAKI-1 renal -16.8% | A498 renal -71.7% | CCRF-CEM leukemia 5.21% | MOLT-4 leukemia -25.1%

O=C(Nc1ccc(F)cc1F)c1cc(Cl)ccc1O
active: SNB-75 CNS -8.57% | U251 CNS 3.34% | PC-3 prostate 6.06% | SK-MEL-5 melanoma -67.5% | UACC-62 melanoma 7.39% | SK-MEL-2 melanoma -25.6% | SN12C renal 2.94% | UO-31 renal -0.334% | ACHN renal 4.87% | CAKI-1 renal -14.7% | A498 renal -34.4% | MOLT-4 leukemia 8.79%
inactive: HT29 colon 31.4% | SNB-19 CNS 16.2% | LOX IMVI melanoma 14.5% | SK-MEL-28 melanoma 25.3% | EKVX NSCLC 34.2% | TK-10 renal 17.4% | CCRF-CEM leukemia 15.4%

CC1=C(C(=O)OCC2CCN(C(=O)OC(C)(C)C)CC2)[C@H](c2cccc(C#N)c2)C2=C(CC(C)(C)CC2=O)N1
inactive: HT29 colon 30.9% | SNB-75 CNS 62.5% | SNB-19 CNS 51.7% | U251 CNS 47.6% | PC-3 prostate 59.4% | SK-MEL-5 melanoma 20.5% | UACC-62 melanoma 43.5% | LOX IMVI melanoma 15.2% | SK-MEL-28 melanoma 68.4% | SK-MEL-2 melanoma 75.3% | EKVX NSCLC 62.6% | SN12C renal 52.9% | UO-31 renal 57.8% | TK-10 renal 69.7% | ACHN renal 35.4% | CAKI-1 renal 52.4% | A498 renal 68.3% | CCRF-CEM leukemia 40.5% | MOLT-4 leukemia 25.3%

O=C(/C=C/c1ccc(Cl)cc1)c1ccc(Nc2nc(NCCO)nc(Nc3ccc(Cl)cc3)n2)cc1
inactive: HT29 colon 30.5% | SNB-75 CNS 47.5% | SNB-19 CNS 77.6% | U251 CNS 21.8% | PC-3 prostate 53.1% | SK-MEL-5 melanoma 81.5% | UACC-62 melanoma 60.7% | LOX IMVI melanoma 37.2% | SK-MEL-28 melanoma 78.1% | SK-MEL-2 melanoma 96% | EKVX NSCLC 59.1% | SN12C renal 83.1% | UO-31 renal 57.3% | TK-10 renal 94.2% | ACHN renal 57.2% | CAKI-1 renal 67.3% | A498 renal 79.5% | CCRF-CEM leukemia 47.2% | MOLT-4 leukemia 46.1% | SR leukemia 23.2%

O=C(Nc1ccc(Cl)cc1F)c1cc(Br)ccc1O
active: SNB-75 CNS -13.6% | U251 CNS 1.1% | PC-3 prostate -0.306% | SK-MEL-5 melanoma -87.2% | UACC-62 melanoma -21.8% | SK-MEL-2 melanoma -16.3% | EKVX NSCLC 9.24% | SN12C renal 1.01% | UO-31 renal 5.96% | TK-10 renal 5.64% | ACHN renal 2.84% | CAKI-1 renal -10.7% | A498 renal -62.9% | MOLT-4 leukemia 0.561%
inactive: HT29 colon 42.4% | SNB-19 CNS 20.4% | LOX IMVI melanoma 16.1% | SK-MEL-28 melanoma 13.2% | CCRF-CEM leukemia 15.1%

Cn1cc([C@@H]2Nc3ccc4[nH]ncc4c3[C@H]3[C@H]4CCC(C4)[C@H]32)c(C(F)(F)F)n1
active: A498 renal 8.35%
inactive: HT29 colon 16% | SNB-75 CNS 13.1% | SNB-19 CNS 50.7% | U251 CNS 42.5% | PC-3 prostate 52.1% | SK-MEL-5 melanoma 30.5% | UACC-62 melanoma 30.4% | LOX IMVI melanoma 44.2% | SK-MEL-28 melanoma 62% | SK-MEL-2 melanoma 21.1% | EKVX NSCLC 67.1% | SN12C renal 50.6% | UO-31 renal 49.6% | TK-10 renal 65.6% | ACHN renal 50.5% | CAKI-1 renal 35.3% | CCRF-CEM leukemia 27.6% | MOLT-4 leukemia 29.4%

CC[C@]1(O)C[C@@H]2CN(CCc3c([nH]c4ccccc34)[C@@](C(=O)OC)(c3cc4c(cc3OC)N(C)[C@H]3[C@@](O)(C(=O)OC)[C@H](OC(C)=O)[C@]5(CC)C=CCN6CC[C@]43[C@@H]65)C2)C1
active: HT29 colon 8.06% | SNB-75 CNS 3.82% | SK-MEL-5 melanoma -54.6% | CAKI-1 renal 4.83% | A498 renal -12.5%
inactive: SNB-19 CNS 29.8% | U251 CNS 16.6% | PC-3 prostate 20% | UACC-62 melanoma 34.4% | LOX IMVI melanoma 15.3% | SK-MEL-28 melanoma 66% | SK-MEL-2 melanoma 39.8% | EKVX NSCLC 38.8% | SN12C renal 27% | UO-31 renal 41.6% | TK-10 renal 45.5% | ACHN renal 30.1% | CCRF-CEM leukemia 13.8% | MOLT-4 leukemia 26.5%

O=C(c1ccccc1)N(C(=S)NCCc1ccc(Cl)cc1)c1ccccc1
inactive: HT29 colon 101% | SNB-75 CNS 118% | SNB-19 CNS 104% | U251 CNS 87.6% | PC-3 prostate 83.3% | SK-MEL-5 melanoma 98.3% | UACC-62 melanoma 96.9% | LOX IMVI melanoma 68.2% | SK-MEL-28 melanoma 113% | SK-MEL-2 melanoma 99.9% | EKVX NSCLC 96.3% | SN12C renal 110% | UO-31 renal 80% | TK-10 renal 82.5% | ACHN renal 108% | CAKI-1 renal 93.2% | A498 renal 95.3% | CCRF-CEM leukemia 61.3% | MOLT-4 leukemia 47.6%

C#CCn1cc(C=C2C(=O)NC(=O)NC2=O)c2cc(Cl)ccc21
inactive: HT29 colon 116% | SNB-75 CNS 92.9% | SNB-19 CNS 78.8% | U251 CNS 82.1% | PC-3 prostate 92% | SK-MEL-5 melanoma 81.9% | UACC-62 melanoma 65.3% | LOX IMVI melanoma 73.2% | SK-MEL-28 melanoma 106% | SK-MEL-2 melanoma 98.1% | EKVX NSCLC 90.9% | SN12C renal 81.3% | UO-31 renal 67.5% | TK-10 renal 118% | ACHN renal 97.4% | CAKI-1 renal 72% | CCRF-CEM leukemia 82.2% | MOLT-4 leukemia 77.9%
active: A498 renal -53.3%

Cc1c(-c2noc(-c3ccc([N+](=O)[O-])cc3)n2)no[n+]1[O-]
inactive: HT29 colon 105% | SNB-75 CNS 89.8% | SNB-19 CNS 99.8% | U251 CNS 99.8% | PC-3 prostate 92.5% | SK-MEL-5 melanoma 92.1% | UACC-62 melanoma 87.6% | LOX IMVI melanoma 97.7% | SK-MEL-28 melanoma 108% | SK-MEL-2 melanoma 101% | EKVX NSCLC 65.2% | SN12C renal 98.3% | UO-31 renal 78.4% | TK-10 renal 153% | ACHN renal 89.2% | CAKI-1 renal 83.8% | A498 renal 117% | CCRF-CEM leukemia 101% | MOLT-4 leukemia 101% | SR leukemia 103%
